# Reference: the supplement of paper PMC10849652
# The full data set covers some 7,900 targets. This sample favours those with a hit. About 0.6% of all pairs of compound and target were hits. A number with no mark means an inactive call.
# Legend:
# Assay in all cases: log2 fold change, soluble protein after heating vs DMSO (PISA); higher = thermal stabilisation; K562 cells, 10 uM, 30 min; active = over 0.2 and 3.5 SD of the protein, either way, in both replicates (recomputed)
# [1] = compound: CS(=O)(=O)c1ccc(-c2cnc(N)c(C(=O)Nc3ccccc3)n2)cc1
# Procedure, shortened: (§1)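 Thermal stability values are relative to control samples and come from duplicates. They are expressed as log2 fold changes. For measurement, K562 cells (2×10^6 cells/mL) received 10 μM compound for 30 min, and aliquots were heated for 3 min over 48°C-58°C, pooled, and extracted at 4°C in PBS with 0.5% NP-40. Soluble protein, the supernatant after 21,000xg for 90 min, was quantified by TMTpro 16plex LC-MS/MS with equalised channel sums.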
# crizotinib = compound: C[C@@H](Oc1cc(-c2cnn(C3CCNCC3)c2)cnc1N)c1c(Cl)ccc(F)c1Cl [crizotinib]
# Procedure, shortened: as §1
# [2] = compound: C[C@@H]1COCCN1C2=NC(=NC(=C2)C3(CC3)S(=O)(=O)C)C4=C5C=CNC5=CC=C4
# Procedure, shortened: as §1
# [3] = compound: C[C@H](C1=CC=C(C=C1)C(=O)NC2=C3C=CNC3=NC=C2)N
# Procedure, shortened: as §1
# duvelisib = compound: C[C@H](Nc1ncnc2nc[nH]c12)c1cc2cccc(Cl)c2c(=O)n1-c1ccccc1 [duvelisib]
# Procedure, shortened: as §1
# gandotinib = compound: Cc1cc(Nc2cc(CN3CCOCC3)c3nc(C)c(Cc4ccc(Cl)cc4F)n3n2)n[nH]1 [gandotinib]
# Procedure, shortened: as §1
# tozasertib = compound: Cc1cc(Nc2cc(N3CCN(C)CC3)nc(Sc3ccc(NC(=O)C4CC4)cc3)n2)n[nH]1 [tozasertib]
# Procedure, shortened: as §1
# [4] = compound: Cc1cc(SCc2sc(-c3ccc(C(F)(F)F)cc3)nc2C)ccc1OCC(=O)O
# Procedure, shortened: as §1
# doramapimod = compound: Cc1ccc(-n2nc(C(C)(C)C)cc2NC(=O)Nc2ccc(OCCN3CCOCC3)c3ccccc23)cc1 [doramapimod]
# Procedure, shortened: as §1
# ispinesib = compound: Cc1ccc(C(=O)N(CCCN)[C@@H](c2nc3cc(Cl)ccc3c(=O)n2Cc2ccccc2)C(C)C)cc1 [ispinesib]
# Procedure, shortened: as §1
# Chain of UniProt Q6EEV4 (Q6EEV4 whole entry, looked up): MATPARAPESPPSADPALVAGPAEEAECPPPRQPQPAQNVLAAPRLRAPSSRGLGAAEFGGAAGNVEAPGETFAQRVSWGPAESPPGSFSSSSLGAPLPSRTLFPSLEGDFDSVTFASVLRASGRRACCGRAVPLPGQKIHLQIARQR
# Chain of UniProt P60484 (P60484 whole entry, looked up): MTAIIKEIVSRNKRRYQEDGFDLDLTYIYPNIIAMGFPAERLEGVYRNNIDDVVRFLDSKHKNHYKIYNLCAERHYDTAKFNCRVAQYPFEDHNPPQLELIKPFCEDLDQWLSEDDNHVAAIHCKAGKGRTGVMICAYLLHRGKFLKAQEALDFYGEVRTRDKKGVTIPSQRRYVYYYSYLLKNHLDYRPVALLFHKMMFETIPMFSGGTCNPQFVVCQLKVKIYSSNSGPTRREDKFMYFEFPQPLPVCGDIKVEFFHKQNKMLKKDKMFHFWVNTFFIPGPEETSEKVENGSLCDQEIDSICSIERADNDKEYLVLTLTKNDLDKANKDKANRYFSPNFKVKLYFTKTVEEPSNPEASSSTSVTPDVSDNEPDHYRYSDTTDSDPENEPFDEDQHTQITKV
# Chain of UniProt Q86UU1 (Q86UU1 whole entry, looked up): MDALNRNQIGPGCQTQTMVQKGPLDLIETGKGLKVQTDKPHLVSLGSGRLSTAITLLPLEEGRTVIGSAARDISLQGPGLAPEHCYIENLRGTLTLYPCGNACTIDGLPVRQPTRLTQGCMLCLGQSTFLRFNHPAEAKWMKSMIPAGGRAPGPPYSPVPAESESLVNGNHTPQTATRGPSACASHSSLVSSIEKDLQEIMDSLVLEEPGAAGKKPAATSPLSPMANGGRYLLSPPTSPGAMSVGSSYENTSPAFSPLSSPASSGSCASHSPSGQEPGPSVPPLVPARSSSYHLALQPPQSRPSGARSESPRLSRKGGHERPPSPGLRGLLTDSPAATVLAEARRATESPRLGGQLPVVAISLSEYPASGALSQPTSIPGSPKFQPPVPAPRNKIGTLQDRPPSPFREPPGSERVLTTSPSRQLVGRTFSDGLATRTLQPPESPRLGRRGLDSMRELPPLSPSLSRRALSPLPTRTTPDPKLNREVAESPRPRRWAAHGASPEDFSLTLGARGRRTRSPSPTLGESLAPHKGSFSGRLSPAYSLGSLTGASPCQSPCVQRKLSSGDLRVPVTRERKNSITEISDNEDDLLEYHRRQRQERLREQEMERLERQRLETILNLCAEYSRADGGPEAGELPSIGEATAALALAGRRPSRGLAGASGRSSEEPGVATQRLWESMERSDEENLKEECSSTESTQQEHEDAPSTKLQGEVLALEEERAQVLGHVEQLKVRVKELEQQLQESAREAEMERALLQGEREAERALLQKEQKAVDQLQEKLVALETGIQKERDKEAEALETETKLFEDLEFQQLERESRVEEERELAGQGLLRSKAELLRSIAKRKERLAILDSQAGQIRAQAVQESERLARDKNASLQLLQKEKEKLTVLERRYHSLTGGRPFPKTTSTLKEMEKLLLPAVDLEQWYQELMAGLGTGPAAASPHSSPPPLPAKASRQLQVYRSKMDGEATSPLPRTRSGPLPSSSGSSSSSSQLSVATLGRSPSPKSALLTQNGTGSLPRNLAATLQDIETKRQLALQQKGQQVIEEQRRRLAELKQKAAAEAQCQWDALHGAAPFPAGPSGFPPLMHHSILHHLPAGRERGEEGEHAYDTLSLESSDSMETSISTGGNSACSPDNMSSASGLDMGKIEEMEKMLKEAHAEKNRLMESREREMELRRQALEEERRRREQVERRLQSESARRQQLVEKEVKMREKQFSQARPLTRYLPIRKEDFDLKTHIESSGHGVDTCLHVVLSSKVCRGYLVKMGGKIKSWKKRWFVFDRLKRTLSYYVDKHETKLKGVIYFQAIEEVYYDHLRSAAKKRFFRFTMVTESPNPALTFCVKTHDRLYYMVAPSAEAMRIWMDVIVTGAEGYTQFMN
# Chain of UniProt O00329 (O00329 whole entry, looked up): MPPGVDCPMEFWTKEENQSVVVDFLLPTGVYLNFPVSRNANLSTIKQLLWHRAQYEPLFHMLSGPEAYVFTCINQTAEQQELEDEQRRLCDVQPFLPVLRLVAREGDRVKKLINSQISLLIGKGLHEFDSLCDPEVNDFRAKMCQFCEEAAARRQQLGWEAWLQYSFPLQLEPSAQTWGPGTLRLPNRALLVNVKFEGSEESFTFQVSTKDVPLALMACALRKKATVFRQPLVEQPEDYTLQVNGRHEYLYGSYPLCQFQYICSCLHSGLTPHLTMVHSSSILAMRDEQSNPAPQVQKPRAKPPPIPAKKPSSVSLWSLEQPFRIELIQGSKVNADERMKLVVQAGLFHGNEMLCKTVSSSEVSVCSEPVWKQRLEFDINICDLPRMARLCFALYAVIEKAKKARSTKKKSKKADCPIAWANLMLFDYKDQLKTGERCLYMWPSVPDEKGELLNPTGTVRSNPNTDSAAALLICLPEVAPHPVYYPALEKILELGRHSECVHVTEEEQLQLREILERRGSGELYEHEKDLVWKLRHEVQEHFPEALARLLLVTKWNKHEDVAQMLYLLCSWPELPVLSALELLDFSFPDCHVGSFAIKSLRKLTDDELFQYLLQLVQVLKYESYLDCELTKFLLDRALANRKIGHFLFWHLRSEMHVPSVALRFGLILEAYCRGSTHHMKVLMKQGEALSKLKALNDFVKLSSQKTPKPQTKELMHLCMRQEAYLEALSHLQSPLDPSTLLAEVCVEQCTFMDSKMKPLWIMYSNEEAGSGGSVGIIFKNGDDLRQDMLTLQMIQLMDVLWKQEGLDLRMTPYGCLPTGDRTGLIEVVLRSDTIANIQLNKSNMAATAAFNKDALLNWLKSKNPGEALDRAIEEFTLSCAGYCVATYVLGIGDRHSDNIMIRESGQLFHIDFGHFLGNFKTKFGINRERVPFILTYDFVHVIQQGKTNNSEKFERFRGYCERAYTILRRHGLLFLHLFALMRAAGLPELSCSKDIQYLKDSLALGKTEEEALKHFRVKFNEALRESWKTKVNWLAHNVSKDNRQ
# Chain of UniProt O94913 (O94913 whole entry, looked up): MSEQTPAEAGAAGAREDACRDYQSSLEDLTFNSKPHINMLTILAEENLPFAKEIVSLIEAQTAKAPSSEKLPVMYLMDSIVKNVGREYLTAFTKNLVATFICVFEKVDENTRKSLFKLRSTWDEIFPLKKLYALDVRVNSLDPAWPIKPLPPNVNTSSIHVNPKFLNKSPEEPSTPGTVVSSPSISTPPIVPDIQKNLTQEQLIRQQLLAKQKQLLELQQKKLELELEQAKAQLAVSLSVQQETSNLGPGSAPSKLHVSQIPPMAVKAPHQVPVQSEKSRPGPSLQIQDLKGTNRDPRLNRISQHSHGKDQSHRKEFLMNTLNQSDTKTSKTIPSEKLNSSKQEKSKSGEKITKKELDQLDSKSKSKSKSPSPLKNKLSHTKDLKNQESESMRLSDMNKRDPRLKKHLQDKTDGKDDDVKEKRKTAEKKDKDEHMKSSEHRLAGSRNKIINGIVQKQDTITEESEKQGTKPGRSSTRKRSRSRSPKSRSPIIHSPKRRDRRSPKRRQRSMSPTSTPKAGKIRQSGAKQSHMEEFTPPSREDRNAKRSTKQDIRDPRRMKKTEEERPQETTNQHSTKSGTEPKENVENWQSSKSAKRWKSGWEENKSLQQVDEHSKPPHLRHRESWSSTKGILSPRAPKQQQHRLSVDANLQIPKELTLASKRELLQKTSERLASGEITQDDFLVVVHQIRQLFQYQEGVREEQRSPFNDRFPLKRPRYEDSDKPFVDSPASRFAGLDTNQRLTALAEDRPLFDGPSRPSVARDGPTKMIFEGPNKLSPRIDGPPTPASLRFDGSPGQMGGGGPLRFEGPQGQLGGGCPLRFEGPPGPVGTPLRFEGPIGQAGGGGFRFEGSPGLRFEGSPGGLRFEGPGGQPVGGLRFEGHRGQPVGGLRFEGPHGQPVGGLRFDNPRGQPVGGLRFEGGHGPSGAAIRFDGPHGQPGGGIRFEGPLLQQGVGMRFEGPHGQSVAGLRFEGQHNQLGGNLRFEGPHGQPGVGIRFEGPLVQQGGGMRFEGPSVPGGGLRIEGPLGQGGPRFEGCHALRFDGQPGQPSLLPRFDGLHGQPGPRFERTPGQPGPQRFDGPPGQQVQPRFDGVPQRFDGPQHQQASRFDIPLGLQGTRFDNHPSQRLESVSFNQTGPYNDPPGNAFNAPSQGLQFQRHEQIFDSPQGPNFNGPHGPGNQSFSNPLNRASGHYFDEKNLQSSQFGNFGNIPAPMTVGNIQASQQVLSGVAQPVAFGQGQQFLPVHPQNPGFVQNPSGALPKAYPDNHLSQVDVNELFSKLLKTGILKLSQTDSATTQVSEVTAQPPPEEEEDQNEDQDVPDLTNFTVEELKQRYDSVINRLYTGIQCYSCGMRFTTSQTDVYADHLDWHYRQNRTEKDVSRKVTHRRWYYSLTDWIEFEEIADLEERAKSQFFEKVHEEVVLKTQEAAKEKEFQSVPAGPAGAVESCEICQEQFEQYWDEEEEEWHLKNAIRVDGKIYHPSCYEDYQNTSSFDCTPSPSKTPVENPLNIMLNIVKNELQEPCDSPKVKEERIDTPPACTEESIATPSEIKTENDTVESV
# Chain of UniProt Q14442 (Q14442 whole entry, looked up): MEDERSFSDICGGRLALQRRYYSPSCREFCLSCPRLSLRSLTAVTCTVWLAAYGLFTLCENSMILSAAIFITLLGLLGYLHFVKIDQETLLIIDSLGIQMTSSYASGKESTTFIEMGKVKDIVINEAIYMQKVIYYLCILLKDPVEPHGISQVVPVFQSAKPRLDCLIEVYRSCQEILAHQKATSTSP
# Chain of UniProt Q15365 (Q15365 whole entry, looked up): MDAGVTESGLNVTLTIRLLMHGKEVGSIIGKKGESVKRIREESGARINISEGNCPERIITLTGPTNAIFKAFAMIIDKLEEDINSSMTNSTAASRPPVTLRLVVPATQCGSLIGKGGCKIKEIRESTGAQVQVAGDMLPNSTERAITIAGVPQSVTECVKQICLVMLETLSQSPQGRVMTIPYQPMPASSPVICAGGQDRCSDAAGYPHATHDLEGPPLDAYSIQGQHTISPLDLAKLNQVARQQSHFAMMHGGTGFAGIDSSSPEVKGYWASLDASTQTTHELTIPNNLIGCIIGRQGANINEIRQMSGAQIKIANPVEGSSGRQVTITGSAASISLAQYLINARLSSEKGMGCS
Target,log2 fold change [1],log2 fold change (crizotinib),log2 fold change [2],log2 fold change [3],log2 fold change (duvelisib),log2 fold change (gandotinib),log2 fold change (tozasertib),log2 fold change [4],log2 fold change (doramapimod),log2 fold change (ispinesib)
PDSS2 (UniProt Q86YH6),-0.034,0.078,0.075,-0.058,-0.083,0.098,-0.118,0.149,0.049,-0.031
POLR2M (UniProt Q6EEV4),-0.03,-0.021,0.16,-0.078,-0.024,–,-0.039,-0.061,-0.04,–
PDPK1 (UniProt O15530),-0.066,-0.282 (active),0.081,0.013,-0.206,-0.173,-0.085,0.015,0.003,-0.143
PSPC1 (UniProt Q8WXF1),-0.068,0.076,-0.044,0.088,-0.03,-0.09,0.01,0.04,-0.028,-0.217
PNPLA2 (UniProt Q96AD5),0.048,-0.055,0.094,0.095,0.156,-0.303,-0.06,-0.065,0.046,-0.395 (active)
PLD3 (UniProt Q8IV08),-0.034,-0.158,0.005,-0.03,-0.012,0.006,-0.009,-0.023,0.001,-0.132
PSMB6 (UniProt P28072),0.01,0.096,0.003,0.059,-0.049,0.444 (active),0.011,-0.029,0.049,-0.037
PDIK1L (UniProt Q8N165),0.009,-0.082,-0.003,0.029,0.086,–,-0.094,0.017,0.085,0.039
QRICH1 (UniProt Q2TAL8),-0.01,-0.2,0.07,0.016,0.143,–,0.171,0.014,-0.077,0.006
PIK3CD (UniProt O00329),-0.019,0.009,0.034,0.14,0.233,–,0.049,-0.11,0.042,-0.029
PSMB9 (UniProt P28065),0.259,0,0.075,0.066,–,0.126,–,–,0.084,–
PCBP1 (UniProt Q15365),0.012,0,0.094,-0.012,0.042,-0.12,0.047,0.07,-0.016,0.028
PTPN23 (UniProt Q9H3S7),0.014,0.057,0.018,0.027,0.116,-0.072,0.148,0.13,-0.002,0.018
PSMD8 (UniProt K7ERW6),–,-0.021,–,–,–,–,-0.231,–,0.066,–
PHRF1 (UniProt Q9P1Y6),–,–,–,–,–,–,–,–,–,-0.296
PUM1 (UniProt Q14671),–,-0.079,–,-0.362,-0.187,0.207,0.019,0.203,0.041,–
PDE4A (UniProt P27815),–,0.055,-0.102,-0.171,–,–,0.027,–,0.065,-0.098
PCNX1 (UniProt Q96RV3),–,–,0.257,–,–,–,0.071,–,–,–

Target,log2 fold change [1],log2 fold change (crizotinib),log2 fold change [2],log2 fold change [3],log2 fold change (duvelisib),log2 fold change (gandotinib),log2 fold change (tozasertib),log2 fold change [4],log2 fold change (doramapimod),log2 fold change (ispinesib)
PSD3 (UniProt Q9NYI0),–,0.071,–,-0.047,–,–,–,–,-0.02,-0.075
PCBP2 (UniProt F8VZX2),–,-0.273,–,0.234,-0.147,–,–,0.065,-0.107,-0.124
PMVK (UniProt Q15126),0.088,–,0.02,0.083,-0.055,-0.705 (active),-0.186,0.333,–,–
PSMC1 (UniProt G3V4X1),–,–,–,0.099,–,0.066,–,–,–,–
PCF11 (UniProt O94913),–,-0.137,–,0.211,–,-0.149,–,–,0.051,-0.533
PIGH (UniProt Q14442),–,-0.037,-0.012,-0.179,-0.034,0.036,0,0.04,-0.062,0.033
POLB (UniProt P06746),-0.078,–,-0.003,0.036,-0.178,0.081,0.077,-0.045,–,-0.1
PPP2R5C isoform 2 (UniProt Q13362),–,0.243,–,–,–,–,–,–,0.052,0.023
PHLDB1 isoform 2 (UniProt Q86UU1),–,-0.307,0.058,-0.043,-0.759 (active),-0.281,-0.126,0.108,0.032,-0.053
PEX5 isoform 4 (UniProt P50542),-0.091,–,-0.016,0.15,-0.379,–,-0.013,-0.047,–,-0.078
PPP1R12C (UniProt Q9BZL4),-0.016,–,-0.198,–,-0.011,-0.001,0.091,0.018,–,-0.009
PRKD2 (UniProt M0R346),-0.025,–,0.241,–,–,0.109,–,–,–,–
PAN2 (UniProt Q504Q3),–,–,–,–,-0.032,–,–,0.299,–,–
PSMA3 (UniProt H0YJ03),–,0.081,–,0.099,0.092,–,-0.049,-0.07,0.072,-0.213
PTPA (UniProt A6PVN8),-0.116,–,0.083,0.1,-0.002,-0.048,-0.069,-0.203,–,-0.04
PTEN isoform 2 (UniProt P60484),–,0.077,–,–,–,0.312,–,–,0.001,0.024
PMS2CL (UniProt Q68D20),–,–,-0.091,–,–,–,–,–,–,0.105
